The full list was thinned out, with hits kept by preference.
NS1 inh: qHTS Assay for Inhibitors of Influenza NS1 Protein Function | Potency, µM (series often up to 46.1 µM), for the others: top-dose activity, positive = more growth | actives 0.4% (n = 270,000); calls by dose curve; also: potency is read from the fitted curve at half-maximal effect; actives are rising curves; nearly all actives have a fitted effect of over 50% in size
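Recovery from NS1-induced slow growth read by OD600 in budding yeast switched to galactose assay medium (pH 6.0, -URA) at 1:100 dilution. Compound 23 nl per well; the matching strain lacking NS1 serves as control.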
Shiga inhibitor: A qHTS for Small Molecule Inhibitors of Shiga Toxin; Vero cells, Shiga toxin protein synthesis inhibition reporter; inhibition, % at 38.7 µM; actives 9.2% (n = 290,000); in the data active = inhibition mostly above about 28%, no sharp cut-off; inactive = mostly below about 43%; also: 0% is about no effect
CHX counter: Cycloheximide Counterscreen for Small Molecule Inhibitors of Shiga Toxin; actives 12% (n = 300,000); cell reporter, cycloheximide protein synthesis inhibition counterscreen; max response, %; in the data active = max response mostly above about 13%, no sharp cut-off; inactive = mostly below about 14%; also: read at 38.3 µM for the half of the compounds with a filed dose; 0% is about no effect
LmPK inhibitor: qHTS Assay for Inhibitors of Leishmania Mexicana Pyruvate Kinase (LmPK). actives 0.37% (n = 290,000). Potency, µM (top dose mostly 57.5 µM), without a hit: at the top dose activity change, negative = inhibition, hits mostly inhibitors. purified LmPK, Kinase-Glo ATP luminescence, 1 h; also: potency is read from the fitted curve at half-maximal effect; % is scaled to controls: 0 for no effect and ±100 for the full control effect
Target sequence (Q27686 whole entry, looked up): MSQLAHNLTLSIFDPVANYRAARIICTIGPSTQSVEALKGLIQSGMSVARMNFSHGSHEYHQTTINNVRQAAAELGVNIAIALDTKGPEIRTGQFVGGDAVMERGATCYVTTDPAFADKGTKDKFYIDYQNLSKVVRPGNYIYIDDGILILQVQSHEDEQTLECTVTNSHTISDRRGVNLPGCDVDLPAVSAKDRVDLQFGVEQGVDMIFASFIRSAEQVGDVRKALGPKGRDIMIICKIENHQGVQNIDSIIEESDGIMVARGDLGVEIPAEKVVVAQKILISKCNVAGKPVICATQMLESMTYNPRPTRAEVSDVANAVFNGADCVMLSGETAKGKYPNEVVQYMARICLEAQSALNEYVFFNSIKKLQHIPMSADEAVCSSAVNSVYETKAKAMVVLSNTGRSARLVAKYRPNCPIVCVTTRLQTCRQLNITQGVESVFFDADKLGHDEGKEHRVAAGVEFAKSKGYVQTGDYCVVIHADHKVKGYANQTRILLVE
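ATP generated from ADP (0.1 mM) and PEP (0.5 mM) by 0.1 nM LmPK over 1 h at room temperature (pH 7.2 imidazole buffer) was detected by coupled luciferase luminescence. Values were normalized to uninhibited and no-enzyme wells.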
SARS PLP yeast: qHTS of Yeast-based Assay for SARS-CoV PLP; S. cerevisiae expressing SARS-CoV PLpro, growth rescue; Potency, µM (series often up to 32.9 µM), for inactives: at the top dose activity, positive = growth rescue, usual class: activators; actives 0.19% (n = 330,000); calls by dose curve; also: potency is read from the fitted curve at half-maximal effect; 0% is about no effect; nearly all actives have a fitted effect of over 55% in size
TbPYK inhibitor: qHTS of Trypanosoma Brucei Inhibitors | TbPYK enzyme, Kinase-Glo Plus ATP luminescence, 45 min | AID 624173, 2012 | actives 0.12% (n = 410,000) | pyruvate kinase (Trypanosoma brucei), Q57TT1 | Potency, µM (top dose mostly 76.8 µM), for inactives: at the top dose activity, negative = inhibition, usual class: inhibitors; also: potency is read from the fitted curve at half-maximal effect; % is scaled to controls: 0 for no effect and ±100 for the full control effect; nearly all actives have a fitted effect of over 50% in size
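In this concentration-response screen, enzyme-free wells defined baseline while DMSO plates tracked drift. Each reaction combined TbPYK, substrate, compound and 130 uM ADP for 45 min at room temperature. Kinase-Glo Plus luminescence gave the signal.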
Numbers without * were called inactive; ! = not active in a repeat; [ ] = remark or other dose. Unless noted, calls follow the shape of the dose curve; as a rule, active = well fitted curve in the direction sought with a large enough effect; inconclusive = small, poorly fitted or top-dose-only effect, or another doubt; inactive = no such curve, though single readings can be large; an effect the other way counts as inactive or inconclusive.

Results for N#Cc1cc(C#N)c(N2CCN(c3ccccn3)CC2)nc1N ?
NS1 inh: -6%; Shiga inhibitor: 60*; CHX counter: 44*; LmPK inhibitor: 0%; SARS PLP yeast: -1%; TbPYK inhibitor: -7%

How did Nc1cccnc1Oc1ccccc1F do in these assays?
NS1 inh: 6%; Shiga inhibitor: -4; CHX counter: -1; LmPK inhibitor: 3%; SARS PLP yeast: 0%; TbPYK inhibitor: -1%

Results for O=C(N/N=C/c1cccc(O)c1)C(=O)N1CCCCCC1 ?
NS1 inh: -7%; Shiga inhibitor: 4; CHX counter: 8; LmPK inhibitor: 1%; SARS PLP yeast: -5%; TbPYK inhibitor: 0%

What do the screens show for `O=C(NCc1ccccn1)c1ccco1`?
Shiga inhibitor: 8; CHX counter: 4; LmPK inhibitor: -3%; SARS PLP yeast: 1%; TbPYK inhibitor: 5%

Results for O=C(CNC(=O)c1ccc2c(c1)OCO2)NCc1cccs1 ?
SARS PLP yeast: -2%; TbPYK inhibitor: -3%

How did CCCCS(=O)(=O)N1C2=NC(C(=O)OC)=C(C(=O)OC)[C@@H]3Nc4ccccc4[C@]23C[C@H]1C(=O)OC do in these assays?
LmPK inhibitor: 0%[11.5 µM]

How did O=C(Nc1ccc2ccccc2c1)c1ccccc1F do in these assays?
NS1 inh: -9%; Shiga inhibitor: 68; CHX counter: 24*; LmPK inhibitor: -5%; SARS PLP yeast: 9%; TbPYK inhibitor: 0%

How did Cc1ccc(NC(=S)N2CCCC(c3nc4ccccc4[nH]3)C2)cc1 (stereo not drawn) do in these assays?
NS1 inh: 2%; Shiga inhibitor: -7; CHX counter: 7; LmPK inhibitor: 4%; SARS PLP yeast: -1%; TbPYK inhibitor: -4%

What do the screens show for `Cc1nnc(NC(=O)CSc2ccc(-c3ccco3)nn2)s1`?
Shiga inhibitor: 18; CHX counter: -1; LmPK inhibitor: 9%; SARS PLP yeast: -6%; TbPYK inhibitor: -21%

What do the screens show for `Cc1ccc(C)c(Nc2nc3ccccc3[nH]2)c1`?
TbPYK inhibitor: -3%

What do the screens show for `CC(C)(O)CC[C@@H](O)[C@](C)(O)C1CC[C@@]2(O)C3=CC(=O)[C@]4(O)C[C@@H](O)[C@@H](O)C[C@]4(C)C3CC[C@]12C` (stereo partly drawn)?
SARS PLP yeast: -1%; TbPYK inhibitor: 8%

How did CC12CCC(C(=O)O)(C/C1=N\O)C2(C)C (stereo not drawn) do in these assays?
NS1 inh: 18%; Shiga inhibitor: -3; CHX counter: -1; LmPK inhibitor: 0%; SARS PLP yeast: 11µM*!; TbPYK inhibitor: 2%

What do the screens show for `CCOC(=O)c1c(/N=C/C2=C(O)CC(C)(C)CC2=O)sc2c1CCCC2`?
NS1 inh: -2%; Shiga inhibitor: 23; CHX counter: 11; LmPK inhibitor: 9%; SARS PLP yeast: 1%; TbPYK inhibitor: -2%

What do the screens show for `COc1cc2oc(=O)cc(-c3ccc(-c4ccc(NC(C)=O)cc4)cc3)c2c(OC)c1OC`?
Shiga inhibitor: 81*; CHX counter: 53*

How did CCC(C(=O)OCc1cc(=O)n2nc(CCOC)sc2n1)c1ccccc1 (stereo not drawn) do in these assays?
TbPYK inhibitor: -2%

How did Cn1c(=O)c2c(nc(SCC(=O)Nc3ccc(OC(F)(F)F)cc3)n2Cc2cccc(C(F)(F)F)c2)n(C)c1=O do in these assays?
TbPYK inhibitor: 7%

Results for CC(C)(C)c1ccc(-c2nc(C#N)c(N3CCC(C(N)=O)CC3)o2)cc1 ?
NS1 inh: 7%; Shiga inhibitor: 1; CHX counter: 8; LmPK inhibitor: -6%; SARS PLP yeast: -3%; TbPYK inhibitor: 6%

What do the screens show for `CSCCC(=O)N1CCC(n2nccc2NC(=O)c2ccc3c(c2)OCO3)CC1`?
NS1 inh: -7%; Shiga inhibitor: 65*; CHX counter: 54*; LmPK inhibitor: -13%; SARS PLP yeast: -8%; TbPYK inhibitor: -1%

What do the screens show for `Cn1c(SCC(=O)c2ccccc2)nnc1-c1cccnc1`?
NS1 inh: -6%; Shiga inhibitor: 67*; CHX counter: 54*; LmPK inhibitor: -3%; SARS PLP yeast: -5%; TbPYK inhibitor: 0%

How did CN(C(=S)NC(=O)C1CCCC1)c1ccccc1 do in these assays?
TbPYK inhibitor: -10%

What do the screens show for `O=C1CC(c2ccccc2)CC(O)=C1C=Nc1ccccc1` (stereo not drawn)?
Shiga inhibitor: 92*; CHX counter: 30*; LmPK inhibitor: 1%; SARS PLP yeast: -3%; TbPYK inhibitor: 2%

How did Cc1cc(NCCN2CCOCC2)n2ncc(-c3ccc(Cl)cc3)c2n1 do in these assays?
NS1 inh: 8%

What do the screens show for `CCCCOC(=O)c1ccc(NC(=O)c2cnccn2)cc1`?
NS1 inh: -10%; Shiga inhibitor: 10; CHX counter: 18; LmPK inhibitor: 1%; SARS PLP yeast: -5%; TbPYK inhibitor: 5%

Results for Cc1cccc(NC(=O)c2cn(-c3ccccc3)nc2-c2ccccc2)c1 ?
NS1 inh: 3%; Shiga inhibitor: 27; CHX counter: 13*; LmPK inhibitor: -3%; SARS PLP yeast: 15%; TbPYK inhibitor: 2%

How did CC(=O)N1CCOc2cc(S(=O)(=O)NCc3ccc(C)cc3)c(Cl)cc21 do in these assays?
TbPYK inhibitor: -2%

Results for O=C(N/N=C/c1cccc(NC(=O)c2ccc(Cl)cc2)c1)c1cccc(O)c1 ?
NS1 inh: -34%; Shiga inhibitor: 77*; CHX counter: 26*; LmPK inhibitor: 1%; SARS PLP yeast: 0%; TbPYK inhibitor: 4%

What do the screens show for `CCCc1ccc(-c2ccc(C(=O)Oc3ccc(OCC)cc3)cc2)nc1`?
TbPYK inhibitor: 3%

How did CC(C)OC(=O)CC12CN(C)CC(CC(=O)OC(C)C)(CN(C)C1)C2=O do in these assays?
NS1 inh: 1%; Shiga inhibitor: 40; CHX counter: 35*; LmPK inhibitor: -1%; SARS PLP yeast: -3%; TbPYK inhibitor: 4%

How did Cc1ccc(C)c(N2CCN(CCCNC(=O)c3ccc4nc(C(C)C)oc4c3)CC2)c1 do in these assays?
TbPYK inhibitor: 3%

Results for CC(C)n1c(N2CCN(C(=O)Nc3ccc(Cl)cc3)CC2)nc2ccccc21 ?
NS1 inh: -7%; Shiga inhibitor: 34*; CHX counter: -1; LmPK inhibitor: 0%; SARS PLP yeast: -3%; TbPYK inhibitor: 1%

Results for CN(C)S(=O)(=O)c1cc(NC(=O)CN2CCCc3ccccc32)ccc1Cl ?
Shiga inhibitor: 14; CHX counter: 12; LmPK inhibitor: 0%; SARS PLP yeast: -2%; TbPYK inhibitor: 1%

How did Cc1ccc(N2CCN(C(=O)c3noc4c3COc3ccc(C)cc3-4)CC2)c(C)c1 do in these assays?
TbPYK inhibitor: 5%

Bioassay records deposited in PubChem BioAssay by National Center for Advancing Translational Sciences (NCATS).
